# HT1080-NT tox: kills 2HG-producing HT-1080-NT fibrosarcoma cells; actives 1.6% (n = 360,000); Potency, µM (doses to about 46.1 µM), for inactives: at the highest dose activity, negative = less viability, hits mostly cytotoxic; HT-1080-NT fibrosarcoma viability, CellTiter-Glo ATP luminescence, 48 h;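 further: NT is the 2HG producing partner of a matched IDH1 knockdown line; 0% = DMSO-treated cells and -100% = media-only wells without cells; nearly all actives have a fitted effect of over 55% in size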
#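 Fibrosarcoma NT cells, 750 per well in 5% FBS RPMI, were exposed to compound for 48 hours. Viability: CellTiter-Glo luminescence.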
# KB-3-1 tox: kills parental KB-3-1 adenocarcinoma cells; KB-3-1 viability, CellTiter-Glo ATP luminescence, 72 h; Potency, µM (series often up to 46.1 µM), usual class: cytotoxic; actives 1.4% (n = 400,000); AID 1347075; further: nearly all actives have a fitted effect of over 60% in size
#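 Parental KB-3-1 viability, qHTS format: 72 h compound exposure, 37 °C; CellTiter-Glo; media-only wells and DMSO plates as controls; concentration-effect fits on corrected data.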
# HT1080 IDH1KD tx: toxicity to HT-1080 IDH1 knockdown cells (counter line); AID 686971; actives 2% (n = 360,000); Potency, µM (top dose mostly 46.1 µM), for the others: at the highest dose activity, negative = toxicity, actives largely listed as cytotoxic; HT-1080 IDH1 knockdown viability, ATP luminescence, 48 h;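 further: 0% = DMSO wells and -100% = cell-free medium wells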
#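 HT-1080-IDH1KD cells (IDH1 knocked down), 750/well in RPMI with 5% FBS, treated with compound 48 h at 37 degrees C. Viability by CellTiter-Glo luminescence, normalised to DMSO and no-cell wells; concentration-response curves classed.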
# KB-V1 MDR tox: KB-V1 MDR subline cytotoxicity | KB-V1 MDR cells viability, CellTiter-Glo, 72 h | Potency, µM (series often up to 46.1 µM), most hits filed as cytotoxic | actives 3.4% (n = 400,000) | AID 1347076; further: nearly all actives have a fitted effect of over 60% in size
#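 Compound-treated KB-V1 multidrug-resistant cells, 72 h, 37 degrees C; viability by CellTiter-Glo. Fitted qHTS curves give the values.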
# Numbers without * were called inactive; i = inactive; ? = inconclusive; / = not tested or not shown; [ ] = another dose, or the depositor's remark. Compounds with a hit are over-represented: about 5.7% of the library has one in this group of screens. The call rests on the fitted dose curve; in most records, active means well fitted curve in the direction sought with a large enough effect; inconclusive means small, poorly fitted or top-dose-only effect, or another doubt; inactive means no such curve, though single readings can be large; an effect the other way counts as inactive or inconclusive. Unless noted, on the % scale 0 is the no-effect control and ±100 the full control effect; potency means the concentration at half of the fitted maximal effect.
SMILES,HT1080-NT tox,KB-3-1 tox,HT1080 IDH1KD tx,KB-V1 MDR tox
CC(=O)C(N=Nc1ccccc1)(Sc1nnc(-c2ccccc2)n1-c1ccccc1)C(=O)Nc1ccccc1 (stereo unspecified),9%,i,-3%,i
COc1cccc(N=c2oc3ccccc3cc2-c2nc3ccccc3[nH]2)c1,?,i,?,18µM*
Cc1cc(C)cc(Cn2c3ccc(NC(=O)NCc4ccccc4)cc3c(=O)n2C)c1,-2%,i,7%,i
CCc1ccc(C(=O)Nc2cccc(-c3nc4cc(C(C)C)ccc4o3)c2)cc1,/,i,/,i
COc1ccc(NC(=S)N(CCCN2CCCC2)Cc2cccn2Cc2ccc(Cl)cc2)cc1Cl,?,i,?,18µM*
CN(CC(=O)Nc1ccc(Cl)c(C(F)(F)F)c1)C(=O)C1CCC1,-2%,i,3%,i
Cc1ccc(-n2cnc3cc(C(=O)NCc4ccccc4Cl)ccc32)c(C)c1,/,i,/,i
CC(C)N1CC(C(=O)Nc2ccccc2)CC1=O (stereo unspecified),-4%,i,-1%,?
c1ccc(Nc2nc(N3CCCCC3)nc(N3CCNCC3)n2)cc1,?,i,?,21µM*
CC(=O)Nc1nc2cc3c(cc2s1)OCCO3,2%,?,-2%,i
Cc1cc(NC(=O)c2cccc(S(=O)(=O)N(C)C)c2)n(-c2ccccn2)n1,0%,i,-10%,9.2µM*
CCN(CC)CCNC(=O)c1cn(CC)c2cc(N3CCN(C(=O)c4ccco4)CC3)c(F)cc2c1=O,9%,i,6%,i
C=CCSc1n[nH]c(-c2ccc(OCCC)cc2)n1,7.1µM*,i,8.9µM*,i
CC(C)(C)c1ccc(/C=C(\c2nc3ccccc3[nH]2)S(=O)(=O)c2ccccc2)cc1,6.5µM*,?,6.5µM*,?
Cc1cccc(CNc2ncnc3ccc(-c4ccc5c(c4)OCCO5)cc23)c1,/,8.2µM*,/,i
Cc1ccccc1NC(=O)c1cc(C(=O)c2cc(Cl)ccc2O)cn(-c2ccccc2C)c1=O,?,i,?,9.2µM*
O=C(Nc1ccccc1F)c1cnn2c1NC(=C1CC1)C=C2C(F)F,15%,/,4%,/
COc1ccccc1Sc1nc(-c2ccccn2)ncc1OC,-9%,?,?,i
COC(=O)c1c(-c2ccc(OC)cc2)sc2ccc(N3CCOCC3)cc12,-19%,15µM*,-23%,i
O=C(NC12CC3CC(CC(C3)C1)C2)c1ccc([N+](=O)[O-])o1,?,5.2µM*,?,i
COc1cc2c(cc1OC)CN(C(=O)c1ccc3nc[nH]c3c1)CC2,10µM*,?,12µM*,i
CCOC(=O)N1CCN(CC(=O)Nc2c(C(=O)OC)[nH]c3ccc(Cl)cc23)CC1,-25%,16µM*,-5%,2.3µM*
CC(=NNC(=S)N1CCCCC1)c1cccc(C)n1,-22%,0.23µM*,?,?
COc1ccc2cc(CN(CC3CCCO3)S(=O)(=O)c3ccccc3)c(=O)[nH]c2c1 (stereo unspecified),-7%,i,-6%,21µM*
COC(=O)c1sc(NC(=O)c2c(C)noc2C)nc1C,0%,i,3%,i
SMILES,HT1080-NT tox,KB-3-1 tox,HT1080 IDH1KD tx,KB-V1 MDR tox
COc1ccc(CCn2c(N3CCN(C)CC3)nc3c2c(=O)[nH]c(=O)n3C)cc1,11%,i,11%,i
N#C/C(=C\c1ccc(N2CCOCC2)o1)C(=O)NC1CCCCC1,8%,?,-1%,i
CCOC(=O)N1CCN(C(=O)c2cccc(S(=O)(=O)Nc3ccccc3Cl)c2)CC1,2%,i,8%,18µM*
O=C(Nc1ccc(N2CCOCC2)c(S(=O)(=O)Nc2ccccc2Cl)c1)c1ccc(F)cc1,-5%,?,-15%,?
CCn1ccc2cc(S(=O)(=O)N3CCCN(C(=O)Nc4ccc(C)cc4Cl)CC3)ccc21,/,i,/,i
Cc1ccccc1Cn1nc(C)c(NC(=O)c2noc3c2CCCC3)c1C,?,?,?,5.2µM*
N#Cc1c(NC(=O)/C=C/c2ccco2)sc2c1CCCC2,0.58µM*,0.41µM*,?,1µM*
CCOc1ccc(CCNC(=O)c2cccc(-n3c(C)nc4cccnc43)c2C)cc1,/,?,/,i
CC(C)c1ccc(C2=NC(c3ccncc3)=Nc3ccc(F)cc3N2)cc1,/,i,/,i
O=C(NCc1ccc(F)cc1)C1CCN(S(=O)(=O)c2ccc3c(c2)OCCCO3)CC1,8%,i,-2%,?
CC(=O)Nc1cccc(-c2ccnc3c2CC(C)(C(=O)Nc2ccc(Cl)c(C(F)(F)F)c2)O3)c1 (stereo unspecified),?,?,23µM*,?
O=C1C=C(c2cccs2)C[C@H](c2ccccc2)[C@H]1n1nnc([N+](=O)[O-])n1,?,?,2.9µM*,?
Cc1ccccc1CNC(=O)Cn1ccc2cc(S(=O)(=O)N3CCCCC3)ccc21,/,i,/,i
Cc1ccc(C(OCC(O)CNC(C)c2ccccc2)c2ccccc2)cc1 (stereo unspecified),15µM*,i,18µM*,?
O=C1OC(C(=O)Nc2cc(C(F)(F)F)ccc2Cl)Cc2ccccc21 (stereo unspecified),/,i,/,i
CCOC(=O)CNC(=O)CSc1ncnc2c1cnn2Cc1ccccc1,?,?,18µM*,i
Cc1ccsc1/C=N/NC(=O)c1ccncc1,-14%,i,9%,i
COc1ccc(N2CCOCC2)c(NC(=O)COc2cccc(C)c2C)c1,-11%,i,0%,?
CCOC(=O)N1CCN(C(=O)C2CCCN(S(=O)(=O)c3ccc(C)cc3)C2)CC1 (stereo unspecified),12%,i,0%,3.7µM*
COc1cccc(Nc2sc(C(=O)c3ccc(Cl)cc3)c(N)c2C(=O)NCCc2ccc(OC)c(OC)c2)c1,/,i,/,i
COc1ccccc1-c1cc(C(F)(F)F)nc(S(=O)(=O)CCCC(=O)O)n1,11µM*,i,8.9µM*,i
COc1cc2ccc(C(C)=NOC(C)=O)cc2cc1OC,7%,5.2µM*,3%,2.1µM*
CCCCOc1ccccc1C1CC(=O)NC2=C1C(=O)CCC2 (stereo unspecified),2.3µM*,?,1.6µM*,?
CCCCCCCCCCCCCCCC[N+](C)(C)CC,16µM*,?,16µM*,i
COc1ccc(CCNC(=O)CCCn2c(=O)c3cccn3c3cccnc32)c(OC)c1,25%,i,4%,i

# High-throughput results from PubChem.
